Measured values as given in PubChem BioAssay AID1159580 (chemical genetic matrix, 2015).
Values joined by “and” are separate entries in the source; they are usually repeats but may differ in a detail not shown here. Equal values may be shown once. The whole screen tested about 5,500 compounds, of which about 2,000 (36%) were called active. About 18% were inconclusive and are not listed. Rule as the data show it: active = normalized growth mostly below about 0.91 (no sharp cut-off); inconclusive = no clear call, values can overlap the other calls; inactive = mostly above about 0.92. Some of the results follow.

Assay: chemical genetic growth profiling, strain panel (AID 1159580);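 also: tested at 20 µM; growth read once vehicle control cultures reached saturation at 30 °C; 1 = growth at the plate median or of vehicle wells; lower values mean less growth of the strain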
Settings: S. cerevisiae deletion strains, growth OD
[1] = locus YHR030C, strain SLT2, hits give low values
[2] = locus YHR079C, strain IRE1, hits give low values
[3] = locus YJL095W, strain BCK1, hits give low values
[4] = locus YJR066W, strain TOR1, hits give low values
[5] = locus YLR113W, strain HOG1, hits give low values
[6] = locus YNL183C, strain NPR1, hits give low values
[7] = locus YOR231W, strain MKK1, hits give low values
[8] = locus YPL256C, strain CLN2, hits give low values
[9] = locus YAL013W, strain DEP1, hits give low values
[10] = locus YBR229C, strain ROT2, hits give low values
[11] = locus YDL101C, strain DUN1, hits give low values
[12] = locus YEL061C, strain CIN8, hits give low values
[13] = locus YGR078C, strain PAC10, hits give low values
[14] = locus YJR043C, strain POL32, hits give low values
[15] = locus YJR075W, strain HOC1, hits give low values
[16] = locus YLR039C, strain RIC1, hits give low values
[17] = locus YLR262C, strain YPT6, hits give low values
[18] = locus YNL153C, strain GIM3, hits give low values
[19] = locus YOL006C, strain TOP1, hits give low values
[20] = locus YPL055C, strain LGE1, hits give low values
[21] = locus YPL241C, strain CIN2, hits give low values
[22] = locus YMR307W, strain GAS1, hits give low values

Measured: normalized growth

O=C[C@H](O)[C@@H](O)[C@H](O)CO
inactive: [1] 1.04 | [2] 1.06 | [3] 1.06 | [4] 0.998 | [5] 1.07 | [6] 1.03 | [7] 1.09 | [8] 1.02

Clc1ccc2ocnc2c1
inactive: [9] 1.01 | [10] 1.01 | [11] 1 | locus YDR150W, strain NUM1, hits give low values 0.95 | [12] 1.01 | [13] 1 | locus YGR229C, strain SMI1, hits give low values 1.01 | [1] 1.05 | locus YHR087W, strain rtc3, hits give low values 0.996 | [14] 0.931 | [15] 0.999 | locus YKL190W, strain CNB1, hits give low values 1.02 | [16] 1.02 | locus YLR058C, strain SHM2 (second series), hits give low values 1 | locus YLR085C, strain ARP6, hits give low values 0.997 | [17] 1.08 | locus YML094W, strain GIM5, hits give low values 0.999 | locus YMR219W, strain ESC1, hits give low values 1.01 | locus YMR263W, strain SAP30, hits give low values 1.01 | locus YNL128W, strain TEP1, hits give low values 1.02 | [18] 0.996 | locus YNL298W, strain CLA4 (second series), hits give low values 1.04 | locus YNL322C, strain KRE1, hits give low values 1.01 | locus YNR030W, strain Alg12, hits give low values 1 | [19] 1.09 | [20] 0.906 | [21] 1.01 | locus YPR135W, strain CTF4, hits give low values 1.08

CC(C)NCC(O)COc1ccc(CCOCC2CC2)cc1 (stereo not given)
inactive: locus YAL040C, strain CLN3, hits give low values 1.05 | locus YCL061C, strain MRC1 (second series), hits give low values 1 | locus YER002W, strain NOP16, hits give low values 1.03 | [13] 0.994 | [22] 0.998 | [18] 1.01 | locus YNL175C, strain NOP13, hits give low values 1.02 | locus YNL197C, strain WHI3, hits give low values 1.03 | locus YNL224C, strain SQS1, hits give low values 1.01 | locus YOR083W, strain WHI5 (second series), hits give low values 1.05 | [20] 0.998 | [21] 1

O=C(Oc1ccccc1C(=O)O)c1ccccc1O
inactive: [9] 0.985 | locus YAL021C, strain ccr4, hits give low values 1 | locus YAL026C, strain drs2, hits give low values 0.982 | locus YAL030W, strain snc1, hits give low values 0.979 | locus YBL061C, strain skt5, hits give low values 0.973 | locus YBR009C, strain hhf1, hits give low values 1.01 | locus YBR021W, strain FUR4, hits give low values 1 | locus YBR023C, strain chs3, hits give low values 1 | locus YBR171W, strain sec66, hits give low values 0.941 | [10] 0.955 | locus YBR231C, strain swc5, hits give low values 0.984 | locus YBR279W, strain paf1, hits give low values 1 | locus YCL011C, strain gbp2, hits give low values 0.975 | locus YCL016C, strain dcc1, hits give low values 1 | locus YCL029C, strain bik1, hits give low values 0.985 | locus YCL069W, strain vba3, hits give low values 0.986 | locus YCR088W, strain abp1, hits give low values 0.972 | locus YDL005C, strain med2, hits give low values 0.944 | locus YDL035C, strain GPR1, hits give low values 0.964 | locus YDL040C, strain nat1, hits give low values 0.982 | locus YDL074C, strain BRE1, hits give low values 0.974 | [11] 0.98 | locus YDL185W, strain tfp1, hits give low values 0.961 | locus YDL192W, strain arf1, hits give low values 0.977 | locus YDR001C, strain nth1, hits give low values 0.953 | locus YDR069C, strain doa4, hits give low values 0.971 | locus YDR101C, strain arx1, hits give low values 0.944 | locus YDR137W, strain rgp1, hits give low values 0.972 | locus YDR159W, strain sac3, hits give low values 0.978 | locus YDR162C, strain NBP2, hits give low values 0.97 | locus YDR195W, strain ref2 0.897 | locus YDR297W, strain sur2, hits give low values 0.997 | locus YDR318W, strain mcm21, hits give low values 1 | locus YDR334W, strain swr1, hits give low values 0.942 | locus YDR335W, strain msn5, hits give low values 0.975 | locus YDR388W, hits give low values 0.976 | locus YDR392W, strain spt3, hits give low values 1 | locus YDR502C, strain sam2, hits give low values 0.996 | locus YEL003W, strain gim4, hits give low values 0.979 | locus YEL037C, strain rad23, hits give low values 0.965 | locus YEL061C, strain CIN8 (second series), hits give low values 0.978 | [12] 0.984 | locus YER015W, strain faa2, hits give low values 0.989 | locus YER016W, strain bim1, hits give low values 1 | locus YER110C, hits give low values 0.983 | locus YER111C, strain swi4, hits give low values 0.95 | locus YER155C, strain BEM2 (second series), hits give low values 0.99 | locus YER155C, strain BEM2, hits give low values 0.997 | locus YER167W, strain BCK2, hits give low values 1 | locus YFR010W, strain ubp6, hits give low values 0.966 | locus YGL078C, strain dbp3, hits give low values 1.01 | locus YGL086W, strain mad1, hits give low values 0.976 | locus YGL167C, strain pmr1, hits give low values 0.937 | locus YGL173C, strain kem1, hits give low values 0.979 | locus YGL227W, strain vid30, hits give low values 0.98 | locus YGL240W, strain doc1, hits give low values 0.985 | locus YGL248W, strain PDE1, hits give low values 0.99 | locus YGL253W, strain hxk2, hits give low values 0.968 | locus YGR135W, strain pre9, hits give low values 1.06 | locus YGR252W, strain gcn5, hits give low values 1.09 | locus YHR013C, strain ard1, hits give low values 0.963 | locus YHR027C, strain rpn1, hits give low values 0.985 | [1] 0.977 and 1 | locus YHR079C, strain IRE1 (second series), hits give low values 0.98 | [2] 0.987 | locus YHR094C, strain hxt1, hits give low values 0.977 | locus YHR129C, strain ARP1, hits give low values 0.955 | locus YHR142W, strain chs7, hits give low values 0.982 | locus YHR200W, strain rpn10, hits give low values 0.987 | locus YIL066C, strain RNR3, hits give low values 0.971 | locus YIL073C, strain SPO22, hits give low values 1.03 | locus YIL125W, strain kgd1, hits give low values 0.992 | locus YIR030C, strain dcg1, hits give low values 0.992 | locus YJL092W, strain hpr5, hits give low values 0.961 | locus YJL095W, strain BCK1 (second series), hits give low values 0.972 | [3] 1.02 and 0.96 | locus YJL115W, strain asf1, hits give low values 0.956 | locus YJL129C, strain trk1, hits give low values 0.955 | locus YJL134W, strain LCB3, hits give low values 0.985 | locus YJL154C, strain vps35, hits give low values 0.933 | locus YJL164C, strain tpk1, hits give low values 1.01 | locus YJL166W, strain qcr8, hits give low values 0.964 | locus YJL168C, strain set2, hits give low values 0.988 | locus YJL187C, strain SWE1 (second series), hits give low values 0.966 | [14] 0.975 | [4] 0.937 | [15] 0.978 | locus YKL009W, strain mrt4, hits give low values 0.971 | locus YKL068W, hits give low values 0.978 | locus YKL085W, strain MDH1 (second series), hits give low values 0.998 | locus YKL085W, strain MDH1, hits give low values 0.998 | locus YKL160W, strain elf1, hits give low values 0.969 | locus YKR001C, strain vps1, hits give low values 0.986 | locus YKR026C, strain gcn3, hits give low values 0.923 | locus YKR091W, strain srl3, hits give low values 0.984 | locus YLL001W, strain dnm1, hits give low values 0.944 | locus YLL026W, hits give low values 1 | locus YLL041C, strain sdh2, hits give low values 0.968 | locus YLR027C, strain aat2, hits give low values 0.984 | [16] 0.991 | locus YLR058C, strain SHM2, hits give low values 0.971 | locus YLR102C, strain apc9, hits give low values 0.993 | [5] 0.906 | locus YLR221C, strain rsa3, hits give low values 1 | locus YLR258W, strain gsy2, hits give low values 0.974 | locus YLR262C, strain YPT6 (second series), hits give low values 0.925 | [17] 0.908 | locus YLR268W, strain sec22, hits give low values 0.978 | locus YLR320W, strain mms22, hits give low values 1 | locus YLR330W, strain CHS5, hits give low values 0.988 | locus YLR342W, strain FKS1 (second series), hits give low values 1 | locus YLR342W, strain FKS1, hits give low values 0.979 | locus YLR357W, strain rsc2, hits give low values 0.958 | locus YLR370C, strain arc18, hits give low values 0.986 | locus YLR371W, strain rom2, hits give low values 0.998 | locus YLR384C, strain iki3, hits give low values 0.967 | locus YLR418C, strain cdc73, hits give low values 1.03 | locus YML016C, strain PPZ1, hits give low values 0.987 | locus YML032C, strain rad52, hits give low values 0.976 | locus YML120C, strain ndi1, hits give low values 0.967 | locus YML124C, strain tub3, hits give low values 0.992 | locus YMR058W, strain fet3, hits give low values 0.995 | locus YMR078C, strain ctf18, hits give low values 0.988 | locus YMR125W, strain sto1, hits give low values 0.93 | locus YMR129W, hits give low values 0.968 | locus YMR205C, strain PFK2, hits give low values 0.96 | locus YMR223W, strain ubp8, hits give low values 1.02 | locus YMR231W, strain pep5, hits give low values 0.956 | [22] 0.999 | locus YNL067W, strain RPL9B, hits give low values 0.98 | locus YNL071W, strain lat1, hits give low values 0.971 | [18] 0.982 | [6] 0.921 | locus YNL209W, strain ssb2, hits give low values 0.981 | locus YNL233W, strain BNI4, hits give low values 0.988 | locus YNL248C, strain rpa49, hits give low values 0.997 | locus YNL250W, strain rad50, hits give low values 0.995 | locus YNL271C, strain bni1, hits give low values 0.993 | locus YNL298W, strain CLA4, hits give low values 1.01 | locus YNL307C, strain MCK1, hits give low values 0.986 | locus YNL322C, strain KRE1 (second series), hits give low values 0.963 | locus YNR049C, strain mso1, hits give low values 0.967 | locus YNR052C, strain pop2, hits give low values 0.988 | [19] 1.02 | locus YOL012C, strain htz1 0.938 | locus YOL147C, strain pex11, hits give low values 0.993 | locus YOR001W, strain rrp6, hits give low values 0.984 | locus YOR061W, strain CKA2, hits give low values 0.972 | locus YOR069W, strain VPS5, hits give low values 0.986 | locus YOR070C, strain gyp1, hits give low values 0.994 | locus YOR080W, strain dia2, hits give low values 0.963 | locus YOR083W, strain WHI5, hits give low values 0.996 | locus YOR106W, strain vam3, hits give low values 0.958 | locus YOR136W, strain idh2, hits give low values 0.982 | locus YOR144C, strain elg1, hits give low values 0.984 | locus YOR184W, strain ser1, hits give low values 0.986 | [7] 0.959 | locus YOR265W, strain rbl2, hits give low values 0.98 | locus YOR270C, strain vph1, hits give low values 0.931 | locus YOR290C, strain snf2, hits give low values 1 | locus YOR316C, strain cot1, hits give low values 0.97 | locus YPL051W, strain arl3, hits give low values 0.993 | [20] 0.992 | locus YPL078C, strain atp4, hits give low values 0.962 | locus YPL106C, strain sse1, hits give low values 0.99 | locus YPL240C, strain hsp82, hits give low values 0.982 | [8] 0.98 | locus YPR119W, strain clb2, hits give low values 0.985 | locus YPR141C, strain kar3, hits give low values 0.979 | locus YPR163C, strain tif3, hits give low values 0.986 | locus YPR167C, strain met16, hits give low values 0.998 | strain wtn01, hits give low values 1.02
